PLCb3 inh: blocks human PLC-beta3 enzyme activity; Q01970; Purified PLC-beta3, fluorogenic substrate, fluorescence; inhibition, % at 12.2 µM; 0.18% of 370,000 active; AID 720704; in the data active means inhibition above about 11%;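 further: 0% = median of compound wells on plate and 100% = full blocker control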
Target sequence (Q01970 whole entry, looked up): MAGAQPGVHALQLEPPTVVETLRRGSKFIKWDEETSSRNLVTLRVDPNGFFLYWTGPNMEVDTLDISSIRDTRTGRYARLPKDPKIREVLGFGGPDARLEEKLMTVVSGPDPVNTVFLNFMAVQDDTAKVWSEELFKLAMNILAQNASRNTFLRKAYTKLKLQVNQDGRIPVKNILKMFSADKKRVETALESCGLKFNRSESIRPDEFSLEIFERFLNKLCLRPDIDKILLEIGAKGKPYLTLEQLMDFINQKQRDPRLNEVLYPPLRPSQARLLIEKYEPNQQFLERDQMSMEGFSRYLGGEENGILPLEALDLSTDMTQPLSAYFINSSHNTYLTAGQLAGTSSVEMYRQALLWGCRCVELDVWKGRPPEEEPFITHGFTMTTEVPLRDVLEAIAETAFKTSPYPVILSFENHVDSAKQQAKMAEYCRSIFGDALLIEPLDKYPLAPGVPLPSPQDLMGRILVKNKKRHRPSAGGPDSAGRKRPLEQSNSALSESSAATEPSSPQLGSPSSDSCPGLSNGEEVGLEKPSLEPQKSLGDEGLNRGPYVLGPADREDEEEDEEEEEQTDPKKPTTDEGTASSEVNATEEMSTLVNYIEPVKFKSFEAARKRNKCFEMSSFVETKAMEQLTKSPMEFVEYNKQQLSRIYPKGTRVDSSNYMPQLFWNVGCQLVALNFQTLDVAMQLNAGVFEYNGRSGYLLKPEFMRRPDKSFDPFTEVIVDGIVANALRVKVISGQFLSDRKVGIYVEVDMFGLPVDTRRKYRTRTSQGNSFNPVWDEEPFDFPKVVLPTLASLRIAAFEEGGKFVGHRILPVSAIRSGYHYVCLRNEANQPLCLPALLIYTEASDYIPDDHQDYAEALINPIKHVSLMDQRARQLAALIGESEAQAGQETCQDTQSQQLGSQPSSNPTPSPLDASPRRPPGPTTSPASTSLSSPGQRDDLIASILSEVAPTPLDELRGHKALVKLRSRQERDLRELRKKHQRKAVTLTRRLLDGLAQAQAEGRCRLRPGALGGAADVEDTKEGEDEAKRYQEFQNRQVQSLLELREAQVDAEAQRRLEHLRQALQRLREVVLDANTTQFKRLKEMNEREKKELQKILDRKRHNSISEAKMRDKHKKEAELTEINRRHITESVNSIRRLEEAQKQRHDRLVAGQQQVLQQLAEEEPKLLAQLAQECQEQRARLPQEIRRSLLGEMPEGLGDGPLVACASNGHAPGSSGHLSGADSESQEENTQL
PLCg1 inh: blocks human PLC-gamma1 enzyme activity. P19174. purified PLC-gamma1, fluorogenic substrate, fluorescence. 0.84% of 370,000 active. inhibition, % at 12.2 µM. AID 720700; in the data active means inhibition above about 9.5%
ADAM17 inh: inhibitors of human ADAM17 | P78536 | recombinant ADAM17, EDANS/DABCYL FRET peptide cleavage | inhibition, % at 6.95 µM | 0.83% of 370,000 active | AID 720648;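 active means inhibition above the mean of compounds lying between control limits plus 3 SD, set per campaign, cut at about 8.5% in these data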;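 further: 0% = DMSO-only wells as the low control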
sPLA2-III inh: Blocks human group III sPLA2 activity; Q9NZ20; QFRET BODIPY PC-A2 liposome hydrolysis, fluorescence; inhibition, % at 12.2 µM; 0.56% of 370,000 active;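 active means inhibition above mean plus 3 SD of compounds lying within the high and low control bounds, cut at about 19% in these data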;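 further: 0% = median of test compound wells and 100% = no enzyme DMSO wells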
ADAM10 inh: ADAM10 inhibition, QFRET primary screen. recombinant ADAM10, EDANS/DABCYL FRET peptide cleavage, 3 h. inhibition, % at 7 µM. 0.62% of 370,000 active;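 active means inhibition above a per-campaign cutoff equal to the mean of compounds falling between control-based bounds plus 3 SD, cut at about 20% in these data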;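 further: 0% = DMSO wells while the 100% control is not disclosed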
KLK7 zymogen act: proKLK7 (human) activation, primary screen; P49862; purified proKLK7, EDANS-DABCYL substrate fluorescence; 100% is mature enzyme control, 0% vehicle; activation, % at 7 µM; 0.9% of 370,000 active; AID 652039;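 active means activation above the mean of all tested compounds plus 3 SD, computed per campaign excluding outliers beyond control limits, cut at about 13% in these data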
proKLK7 act conf: proKLK7 activation, confirmation; activation, % at 7 µM; 68% of 3,200 active; shares compounds with KLK7 zymogen act; purified proKLK7, EDANS-DABCYL substrate fluorescence; scaled: vehicle 0, mature enzyme 100; AID 686949;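 active means activation, as change over the incubation, above the mean of all tested compounds plus 3 SD, cut at about 13% in these data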
EDANS-DABCYL int: counter-screen for kallikrein-7 activators: EDANS-DABCYL optical interference; shares compounds with KLK7 zymogen act; EDANS-DABCYL substrate fluorescence interference, no enzyme, 4 h; solvent 0%, active enzyme control 100%; activation, % at 7 µM; 80% of 3,200 active;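 active means activation above the all-compound mean plus 3 SD, ignoring values outside control-based bounds, cut at about 4.8% in these data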;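 further: value is the 4 h activation minus the activation read at time zero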
EDANS interf: counter-screen for kallikrein-7 activators: EDANS-DABCYL interference, dose response. shares compounds with KLK7 zymogen act. EDANS-DABCYL peptide fluorescence interference, no enzyme. EC50, µM. 20% of 250 active;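 active means compounds that raise the fluorescence signal in this interference counterscreen, with EC50 at or below 10 µM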;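 further: intact quenched peptide substrate alone read at 355 nm excitation and 520 nm emission; signal is fluorescence gain from T0 to T4 after four hours at room temperature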
The depositor's hits bear a star; i = inactive; · = no result shown. Most compounds without a hit are left out; they make up all but 3.4% or so of the library.

SMILES	PLCb3 inh	PLCg1 inh	ADAM17 inh	sPLA2-III inh	ADAM10 inh	KLK7 zymogen act	proKLK7 act conf	EDANS-DABCYL int	others
O=S(=O)(c1ccccc1)N1CCCc2nc(-c3ccccc3)ccc21	-3	-2	0	-4	5	1	·	·
CNc1cnc(-c2ccc(C(=O)N3CCOCC3)cc2)cn1	-385	-320	i	3	i	20*	20*	22*
Cc1nc(C(=O)NCCO)cc2c1[nH]c1ccccc12	-36	-23	-40	-2	-114	8	·	·
O=C1c2cccc3cccc(c23)C(=O)N1c1ccccc1Cl	-14	-9	-88	-5	-222	46*	26*	22*
COc1ccc(CNC2CCC23CCC(c2ccccc2)CC3)cc1OC (stereo not given)	2	2	-1	-2	2	·	·	·
COc1ccc(NS(=O)(=O)c2cc(N)ccc2N2CCOCC2)cc1	1	6	1	6	3	0	·	·
CCOC(=O)Nc1ccc2c(COC(=O)CNS(=O)(=O)c3ccc(NC(C)=O)cc3)cc(=O)oc2c1	-260	-221	-432	0	i	98*	127*	106*
O=C(CSc1nnc(-c2cccnc2)n1C1CCCCC1)N1CCCC1	1	2	7	1	-1	0	·	·
c1coc(C2Nc3ccccc3-c3nc4ccccc4n32)c1 (stereo not given)	i	i	i	-10	i	16*	39*	40*
CN(C)CCCNC(=O)c1cccc(-c2cnc3cccnn23)c1	i	i	-399	-3	i	54*	60*	62*
O=C(CC1Sc2ccccc2NC1=O)OCc1cc(=O)oc2cc(O)ccc12 (stereo not given)	-495	i	-190	-31	i	188*	272*	279*
Cc1ccc(OCCNC(=O)c2cccc(C)c2)cc1	0	4	2	-1	7	0	·	·
CC1(C)Cc2ccccc2-c2nc(NCCCO)n(-c3ccccc3)c(=O)c21	i	-382	-400	-3	i	15*	-53	-30
O=c1c2ccccc2oc2cc(NCCCN3CCOCC3)ccc12	i	i	i	0	i	75*	65*	64*
COc1ccc(-n2c(SCC(=O)NCc3cccs3)nc3[nH]ncc3c2=O)cc1	2	1	2	-3	-1	0	·	·
O=C(CCc1ccccc1)N[C@H]1[C@H](O)CCC[C@@]12C(=O)N(Cc1ccccc1)c1ccc(-c3ccccc3)cc12	-1	4	5	-24	13	1	·	·
COC(=O)[C@]12CCCCC=C1N(Cc1ccc(OC)cc1)C(=O)[C@@H]2CC(=O)NCCc1ccccc1OC	3	0	-2	-15	9	0	·	·
CCOC(=O)CNC(=O)N(C)[C@H]1C[C@H]2c3[nH]c4ccccc4c3CCN2C(=O)[C@H]1[C@H](C)O	i	i	i	8	i	73*	11	9.8*
Cc1ccc(S(=O)(=O)CCC(=O)Oc2ccc3c(C)cc(=O)oc3c2)cc1	i	i	i	10	i	24*	123*	109*
O=S(=O)(c1ccccc1Br)N(Cc1cn(Cc2ccccc2)nn1)C1CC1	-1	0	-4	0	-1	1	·	·
O=C(NCCN1CCOCC1)c1cc(-c2ccccc2Cl)nc2ccccc12	-9	-2	0	-1	4	0	·	·
COc1cc(-c2ccc3oc(-c4cccc(C)c4)c(C#CC4(O)CCCCC4)c3c2)cc(OC)c1OC	i	i	-135	-1	i	83*	-9	2
O=C(CSc1nc(-c2ccco2)cc(C(F)(F)F)n1)Nc1ccc2c(c1)OCO2	5	0	0	-1	3	1	·	·
COc1cc(C2Nc3ccccc3C(=O)N2NS(C)(=O)=O)ccc1O (stereo not given)	-420	-328	-222	14	-485	27*	5	6.8*
CC[C@]12c3[nH]c4cc(-c5ccco5)ccc4c3CCN1C(=O)[C@@H](CC(=O)NCc1ccc(OC)c(OC)c1)C[C@@H]2C(=O)N1CCN(C(=O)C2CC2)CC1	-366	-289	-106	-11	-383	122*	72*	84*
SMILES	PLCb3 inh	PLCg1 inh	ADAM17 inh	sPLA2-III inh	ADAM10 inh	KLK7 zymogen act	proKLK7 act conf	EDANS-DABCYL int	others
CCn1c(=S)[nH]c2cc(Cl)ccc21	-8	-1	-5	12	-5	0	·	·
Cn1c2ccccc2c(=O)c2cc(NCCCN3CCOCC3)ccc21	i	i	i	3	i	75*	70*	76*
COc1ccc(/C=N/Nc2snc(SC)c2C#N)cc1OC	-82	-59	0	-17	-12	16*	-14	-10
Cc1ccc(C(=O)NC2CCCCN(Cc3cccc(F)c3)C2=O)cc1 (stereo not given)	7	3	1	3	11	0	·	·
Cn1nc([N+](=O)[O-])nc1Oc1ccccc1F	-5	-1	-3	0	3	0	·	·
COc1nc(-c2ccccc2)c2cc(C)ccc2n1	-407	-348	-213	-2	i	13*	-2	2
CCOC(=O)c1cc(-c2cc3ccccc3o2)nc2c1c(=O)[nH]c(=O)n2CCOC	i	-444	-269	-2	i	19*	-447	-484
CCOC(=O)c1cc2c(=O)n3cccc(C)c3nc2n(CCOC)c1=NC(C)=O	-218	-152	i	2	i	15*	10	9.4*
Cc1ccc(S(=O)(=O)N2c3ccccc3C[C@H]2CC=C(c2ccccc2)c2ccccc2)cc1	2	1	2	-1	7	·	·	·
O=c1c2ccccc2oc2cc(NCCCn3ccnc3)ccc12	i	i	i	-12	i	63*	66*	60*
CC(=O)Nc1sc2c(c1-c1nc3ccccc3s1)CCN(C(C)=O)C2	i	-364	-52	-11	-179	·	·	·
CC(=O)Oc1ccc2c(=O)oc(-c3ccccc3)nc2c1	-1	-4	-4	4	-11	-1	·	·

Screening data deposited in PubChem by The Scripps Research Institute Molecular Screening Center.
